Assay outcomes as filed in PubChem.
Compounds with a hit are over-represented: about 3.7% of the library has one in this group of screens.
tim10-1 inh: growth inhibitors of tim10-1 mutant yeast | S. cerevisiae tim10-1 ts strain growth, BacTiter-Glo, 24 h | inhibition, % at 20 µM | 330,000 compounds, 2.2% hits | AID 463190;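 active means inhibition of at least 40%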;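 further: mutant grown at 25 °C; 0% = DMSO wells with yeast and 100% = wells holding no yeast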
PfHsp90 yeast 2: reduces growth (ATP signal) of yeast expressing P. falciparum Hsp90; S. cerevisiae expressing PfHsp90, BacTiter-Glo ATP, 48 h; yeast lacking PDR1 and PDR3 efflux regulators; inhibition, % at 9.4 µM; AID 504621; 310,000 compounds, 0.32% hits;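 active means every replicate shows inhibition above about 80%, whatever the replicate mean, limit read from the data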;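 further: 0% = DMSO neutral controls and 100% = 20 µM radicicol positive controls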
tim23-1 inh: inhibits growth of tim23-1 mutant yeast | S. cerevisiae tim23-1 growth, BacTiter-Glo luminescence, 24 h | inhibition, % at 20 µM | 330,000 compounds, 1.3% hits | AID 463212;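 active means growth inhibition of the mutant yeast at or above 50%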;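 further: temperature-sensitive mutant grown at 25 °C; plate controls were DMSO-treated mutant yeast for no effect and medium wells lacking yeast for full effect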
TIM10 inh: TIM10 yeast growth inhibition. S. cerevisiae TIM10 strain growth, BacTiter-Glo luminescence, 24 h. inhibition, % at 10 µM. 330,000 compounds, 1.4% hits. AID 463195;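 active means inhibition of 40% or more at the single tested concentration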;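 further: wild-type TIM10 isogenic control strain grown at permissive 25 °C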
V-ATPase pH: yeast V-ATPase proton transport regulation by pHLuorin | S. cerevisiae, pHLuorin cytosolic pH fluorescence | 350,000 compounds, 0.37% hits | response, % at 10 µM; in the data active means response mostly above about 7.3%, no sharp cut-off; inactive means mostly below about 5.4%; further: actives read high
tim10-1 confirm: tim10-1 yeast growth inhibition, confirmed; shares compounds with tim10-1 inh; S. cerevisiae tim10-1 ts strain growth, BacTiter-Glo, 24 h; inhibition, % at 20 µM; 7,400 compounds, 56% hits;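 active means inhibition of yeast growth at or above a set limit in either of two repeat tests at 20 µM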;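 further: tim10-1 mutant grown at permissive 25 °C to find synthetic lethal compounds; 0% = DMSO yeast wells and 100% = medium wells without yeast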
tim10 confirm: confirmation of TIM10 yeast growth inhibitors. 4,600 compounds, 63% hits. AID 463215. inhibition, % at 10 µM. S. cerevisiae tim10 strain growth, BacTiter-Glo luminescence, 24 h. shares compounds with TIM10 inh;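 active means inhibition of yeast growth at or above a set limit in either of two replicates at 10 µM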;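 further: this counterscreen used the strain with wild-type TIM10; 0% = yeast with DMSO and 100% = medium wells lacking yeast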
* marks the source's active call; other numbers are inactive results; x = no result shown.

SMILES	tim10-1 inh	PfHsp90 yeast 2	tim23-1 inh	TIM10 inh	V-ATPase pH	tim10-1 confirm	tim10 confirm
Cc1cccc(NC(=S)NNC(=O)c2csc3c2CCCC3)c1	45*	6	20	43*	-1	45*	16
Clc1cccc(CN2CCc3c([nH]c4ccccc34)C2)c1Cl	72*	7	46	60*	-1	66*	66*
Cn1c(SCCOc2ccccc2Cl)nnc1-c1cccs1	51*	-17	39	51*	2	40*	51*
O=S(=O)(Cc1ccccc1)N1CCN(Cc2ccc(F)cc2Cl)CC1	0	8	7	-14	-2	x	x
Cc1ccccc1OCC(=O)Nc1ccc(N2CCN(C)CC2)c(Cl)c1	7	-8	6	-17	2	x	x
Cc1ccc(-n2cccc2C(=S)N=P(N(C)C)(N(C)C)N(C)C)cc1	41*	4	26	46*	0	26	14
CCCCCC(=O)NC(=S)Nc1cccc(C(C)=O)c1	40	7	42	43*	3	29	25
CCOc1ncccc1C(=O)OCC(=O)NCCCc1ccccc1	-6	2	8	-13	0	x	x
Cc1c(C(=O)n2cnc3ccccc32)cccc1[N+](=O)[O-]	28	4	22	7	1	x	x
Cc1ccc(C)c(S(=O)(=O)N(C)C2(C)CCS(=O)(=O)C2)c1 (configuration not stated)	3	15	0	-5	-1	x	x
O=c1ccc2cc(S(=O)(=O)N3CCN(c4cc(Cl)ccc4Cl)CC3)ccc2o1	42*	x	25	42*	2	24	39*
Cc1ccc(SCCNC(=S)Nc2cc(C)cc(C)c2)cc1	-2	-12	7	15	-3	x	x
Cc1ccc(/C=C/C(=O)Nc2sc(C)c(C)c2C(=O)OC(C)C)o1	14	-97	11	2	-2	x	x
S=C(NCc1ccccc1)Nc1ccc2ccccc2c1	18	5	44	16	-3	x	x
CN(C)S(=O)(=O)c1cccc(C(=O)Nc2cc(Cl)cc(Cl)c2)c1	51*	2	34	42*	-3	28	-27
O=C(CSC1=NS(=O)(=O)c2ccccc21)Nc1ccccc1	13	6	9	4	2	x	x
O=C(/C=C/c1ccco1)Nc1ccccc1N1CCCCC1	61*	x	41	54*	0	58*	50*
CC(C)(C)C1=CC(=O)C(=O)C(C(C)(C)C)=C1	47*	103*	24	40*	10	39*	26
CN(CCCNC(=O)c1ccc(CS(=O)c2ccc(Br)cc2)o1)Cc1ccccc1 (configuration not stated)	-5	7	-4	-10	-3	x	x
O=C(/C=C/c1ccc(-c2ccccc2[N+](=O)[O-])o1)c1ccco1	55*	-26	36	48*	1	44*	46*
O=C(Cc1ccccn1)c1ccc(F)cc1	38	-29	24	37	-1	x	x
CCCN(CCC)C(=S)NC(=O)c1ccc(-c2ccccc2)cc1	42*	-25	32	44*	-2	16	42*
CCCCOC(=O)c1ccc(NC(=S)NC(=O)c2ccco2)cc1	19	-3	18	14	6	x	x
O=[N+]([O-])c1ccccc1C1Nc2cccc3cccc(c23)N1	85*	-9	49	57*	0	76*	69*
O=C1CC(c2ccc3c(c2)OCCO3)Oc2ccc([N+](=O)[O-])cc21 (configuration not stated)	42*	-14	47	45*	0	39*	54*
SMILES	tim10-1 inh	PfHsp90 yeast 2	tim23-1 inh	TIM10 inh	V-ATPase pH	tim10-1 confirm	tim10 confirm
COc1ccccc1OCCCN1C(=O)C(=O)c2cccc(C)c21	9	17	37	18	1	x	x
Cc1cc(C(=O)NNC(=S)Nc2ccccc2)nn1C	2	8	4	-5	2	x	x
CCC(=O)N1CCCC(C(=O)c2ccc(-c3ccccc3)cc2)C1 (configuration not stated)	9	5	34	-6	-2	x	x
CC1(CC(=O)N/N=C/c2ccc(OCc3ccc(Cl)cc3Cl)cc2)OCCCO1	63*	23	42	49*	-1	41*	2
NC(=O)/C=C/C(=O)Nc1ccc(Cl)cc1	61*	24	34	55*	0	61*	56*
CCCCCC(=O)NC(=S)Nc1ccccc1C(=O)OC	40*	5	45	43*	1	24	34*
COc1ccc(/C=N/NC(=O)c2ccc3c(c2)OCCO3)cc1[N+](=O)[O-]	-20	-12	-4	-9	3	x	x
N/C(=N\OC(=O)Cc1ccc(-c2ccccc2)cc1)c1ccccn1	54*	-1	30	53*	4	50*	28
Cc1cccc(NCC(=O)N/N=C\c2c[nH]c3ccccc23)c1	21	6	15	32	0	x	x
CCOC(=O)C1CCN(C(=O)c2ccc(OCC(=O)Nc3cccc(C(F)(F)F)c3)c(OC)c2)CC1	55*	1	46	59*	-7	66*	63*
C/C(=C\c1ccccc1)C(=O)NCCc1ccccc1	3	-20	2	-9	0	x	x
c1cc(C2CCCCC2)ccc1Oc1nc(N2CCOCC2)nc(N2CCOCC2)n1	44*	-72	10	52*	0	5	33*
O=C(C1CC1)N1CCc2cc(S(=O)(=O)NCCC3=CCCCC3)ccc21	50*	-11	31	41*	-3	34*	0
Cn1c(SCC(=O)Nc2nc3ccccc3s2)nnc1-c1ccccc1	-5	8	-33	2	-1	x	x
CCSCc1nnc(SCC(=O)Nc2nc(C)cs2)n1C	11	x	22	-5	x	x	x
Oc1ccc(C[C@@H]2CNC(=S)N2CCCCC2CCCCC2)cc1	53*	-36	38	40*	-1	25	18
CC(C)C(=O)Nc1ccc2c(c1)nc1n2CCSC1	9	8	9	4	-3	x	x
C=C1CCC[C@]2(C)C[C@H]3OC(=O)C(CN(Cc4ccc(OC)c(OC)c4)CC(C)O)[C@H]3CC12 (some centres not stated)	43*	-39	42	44*	0	40*	46*
Cn1c2ccccc2c2c(C(=O)N3CCN(c4ccccn4)CC3)cn(C3CCCC3)c(=O)c21	40*	-11	27	47*	-1	18	41*
C#CCn1c(S(=O)(=O)Cc2ccc(OC)cc2)nc(-c2ccccc2)c1-c1ccccc1	47*	x	48	45*	-2	41*	24
C[C@H](NC(N)=O)C(=O)Nc1ccc(N2CCOCC2)c(S(=O)(=O)Nc2ccc(Cl)cc2)c1	6	x	15	9	7	x	x
